In the supplement of paper PMC4709259 one finds mean cell size and cell count data, which are given here for 24 compounds.

For assay [1], the system named is Jurkat. Briefly: mean cell size (FSC-A) relative to DMSO control (fraction of control); higher = larger cells. Conditions: 48 h. The essentials:
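Jurkat cells at 600 cells/µl were incubated for 1 h and then treated for 48h with the Enzo Screen-Well FDA Approved Drug Library v2.0 at 25µM, with DMSO at 0.9% (v/v) final. Compounds that reduced counts below 20% of controls were retested in 10-fold dilutions down to 25nM. Cell count and mean cell size, taken as forward scatter area, were measured by flow cytometry relative to solvent-only controls. Each plate carried 6-12 controls, and values are means of 3 biological replicates.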

In assay [2] the test system is Jurkat. Briefly: cell count relative to DMSO control (fraction of control); higher = more cells (less growth inhibition). To be noted: 48 h.

Counter-ions that a name gives are not always drawn. ± gives the standard deviation.

`COc1ccccc1OCC(O)COC(N)=O` (stereo not drawn) [Methocarbamol] (concentration: 25 µM) returned a mean cell size with Jurkat [1] of 0.969 ± 0.057. In the assay with Jurkat [2], this compound had a cell count of 0.715 ± 0.14.
Taken in the same sequence, the figures for `CC(C)(C)NC[C@H](O)COc1nsnc1N1CCOCC1` [(S)-Timolol Maleate] (concentration: 25 µM) were 0.963 ± 0.034 and 0.967 ± 0.15.
Regarding `CC(c1cc2ccccc2s1)N(O)C(N)=O` (stereo not drawn) [Zileuton] (concentration: 25 µM), the mean cell size in the assay with Jurkat [1] was 1 ± 0.038. In the assay with Jurkat [2], this compound returned a cell count of 0.839 ± 0.068.
`O=C(O)COCCN1CCN([C@H](c2ccccc2)c2ccc(Cl)cc2)CC1` [Levocetirizine Dihydrochloride] (concentration: 25 µM) yielded a mean cell size in the assay with Jurkat [1] of 0.961 ± 0.039. This compound also yielded a cell count in the assay on Jurkat [2] of 0.91 ± 0.068.
For the compound `Cc1onc(-c2ccccc2Cl)c1C(=O)N[C@@H]1C(=O)N2[C@@H]1SC(C)(C)[C@@H]2C(=O)O` [Cloxacillin·Na] (concentration: 25 µM), the mean cell size in the assay on Jurkat [1] is 0.99 ± 0.031. Also, in the assay on Jurkat [2], the cell count amounted to 0.703 ± 0.056.
Taken in the same sequence, the figures for `COCCCOc1ccnc(C[S+]([O-])c2nc3ccccc3[nH]2)c1C` (stereo not drawn) [Rabeprazole·Na] (concentration: 25 µM) were 0.923 ± 0.02 and 0.523 ± 0.06.
Taken in the same sequence, the figures for `CC(C)C[C@H](NC(=O)[C@@H](COC(C)(C)C)NC(=O)[C@H](Cc1ccc(O)cc1)NC(=O)[C@H](CO)NC(=O)[C@H](Cc1c[nH]c2ccccc12)NC(=O)[C@H](Cc1cnc[nH]1)NC(=O)[C@@H]1CCC(=O)N1)C(=O)N[C@@H](CCCNC(=N)N)C(=O)N1CCC[C@H]1C(=O)NNC(N)=O` [Goserelin Acetate] (concentration: 25 µM) were 0.953 ± 0.045 and 1.044 ± 0.003.
Turning to `Cc1cnc(C(=O)NCCc2ccc(S(=O)(=O)NC(=O)NC3CCCCC3)cc2)cn1` [Glipizide] (concentration: 25 µM), the mean cell size with Jurkat [1] is 1.09 ± 0.049. Also, in the assay on Jurkat [2], the cell count is 0.612 ± 0.11.
Regarding `COc1ccc(-c2ccc3cc(C(=O)O)ccc3c2)cc1C12CC3CC(CC(C3)C1)C2` [Adapalene] (concentration: 2.5 µM), the mean cell size in the assay on Jurkat [1] is 1.1 ± 0.1. The cell count in the assay with Jurkat [2] is 0.269 ± 0.081.
Taken in the same sequence, the figures for `CC1(C)S[C@@H]2[C@H](NC(=O)[C@H](N)c3ccccc3)C(=O)N2[C@H]1C(=O)O` [Ampicillin Trihydrate] (concentration: 25 µM) were 0.849 ± 0.05 and 1.17 ± 0.068.
In the assay with Jurkat [1], `Nc1cccc2c1CN(C1CCC(=O)NC1=O)C2=O` (stereo not drawn) [Lenalidomide] (concentration: 25 µM) had a mean cell size of 0.951 ± 0.021. Further, in the assay with Jurkat [2], the cell count stood at 1.03 ± 0.11.
Taken in the same sequence, the figures for `CC(C)(C)NCC(O)c1cc(O)cc(O)c1` (stereo not drawn) [Terbutaline Hemisulfate] (concentration: 25 µM) were 0.92 ± 0.066 and 0.503 ± 0.057.
Taken in the same sequence, the figures for `O=C1O[C@H]([C@@H](O)CO)C(O)=C1O` [L-Ascorbic Acid] (concentration: 25 µM) were 1 ± 0.029 and 0.836 ± 0.068.
With `CCOC(=O)N1CCC(=C2c3ccc(Cl)cc3CCc3cccnc32)CC1` [Loratadine] (concentration: 25 µM), the mean cell size with Jurkat [1] was determined as 0.938 ± 0.034. For the same compound, the cell count in the assay on Jurkat [2] was determined as 0.367 ± 0.031.
Taken in the same sequence, the figures for `CC(=O)O[C@H]1C[C@@H]2CC[C@@H]3[C@H](CC[C@@]4(C)[C@H]3C[C@H]([N+]3(C)CCCCC3)[C@@H]4OC(C)=O)[C@@]2(C)C[C@@H]1N1CCCCC1` [Vecuronium Bromide] (concentration: 25 µM) were 0.858 ± 0.043 and 0.294 ± 0.13.
Taken in the same sequence, the figures for `CN(C)CCC(c1ccc(Cl)cc1)c1ccccn1` (stereo not drawn) [Chlorpheniramine Maleate] (concentration: 25 µM) were 0.961 ± 0.02 and 0.917 ± 0.11.
Taken in the same sequence, the figures for `CCn1cc(C(=O)O)c(=O)c2cc(F)c(N3CCNCC3)cc21` [Norfloxacin] (concentration: 25 µM) were 0.9213 ± 0.0047 and 0.982 ± 0.014.
For `CN1CC(=O)N2[C@H](c3ccc4c(c3)OCO4)c3[nH]c4ccccc4c3C[C@@H]2C1=O` [Tadalafil] (concentration: 25 µM), in the assay on Jurkat [1], the mean cell size amounted to 0.922 ± 0.05. Moreover, the cell count with Jurkat [2] amounted to 0.413 ± 0.12.
The compound `Clc1ccc(C(c2ccccc2Cl)C(Cl)Cl)cc1` (stereo not drawn) [Mitotane] (concentration: 25 µM) gave a mean cell size in the assay with Jurkat [1] of 1 ± 0.02. For the same compound, the cell count with Jurkat [2] amounted to 0.866 ± 0.14.
Taken in the same sequence, the figures for `NCC(=O)CCC(=O)O` [Aminolevulinic Acid·HCl] (concentration: 25 µM) were 0.911 ± 0.013 and 0.638 ± 0.08.
Take `Cc1onc(-c2ccccc2)c1C(=O)N[C@@H]1C(=O)N2[C@@H]1SC(C)(C)[C@@H]2C(=O)O` [Oxacillin·Na] (concentration: 25 µM): the mean cell size in the assay on Jurkat [1] was 0.9367 ± 0.005. Further, the cell count with Jurkat [2] stood at 0.975 ± 0.1.
Taken in the same sequence, the figures for `O=C(O)c1cc(/N=N/c2ccc(S(=O)(=O)Nc3ccccn3)cc2)ccc1O` [Sulfasalazine] (concentration: 25 µM) were 0.965 ± 0.024 and 0.914 ± 0.11.
Taken in the same sequence, the figures for `CC[C@H]1OC(=O)[C@H](C)[C@@H](O[C@H]2C[C@@](C)(OC)[C@@H](O)[C@H](C)O2)[C@H](C)[C@@H](O[C@@H]2O[C@H](C)C[C@H](N(C)C)[C@H]2O)[C@](C)(OC)C[C@@H](C)C(=O)[C@H](C)[C@@H](O)[C@]1(C)O` [Clarithromycin] (concentration: 25 µM) were 0.977 ± 0.057 and 1.05 ± 0.078.
Consider `O=C(O)[C@H]1/C(=C/CO)O[C@@H]2CC(=O)N21` [Clavulanate Potassium] (concentration: 25 µM), for which the mean cell size with Jurkat [1] came to 0.994 ± 0.011. This compound registered a cell count in the assay with Jurkat [2] of 0.787 ± 0.095.
